Source: the supplement of paper PMC10849652
About 7,900 targets were measured; listed, in parts, are those with a hit and a random draw of the rest. About 0.6% of all pairs of compound and target were hits.

Key:
Experiment in all cases: log2 fold change, soluble protein after heating vs DMSO (PISA); higher = thermal stabilisation; K562 cells, 10 uM, 30 min; active = over 0.2 and 3.5 SD of the protein, either way, in both replicates (recomputed)
[1] = compound: C#Cc1cccc(Nc2ncnc3cc(OCCOC)c(OCCOC)cc23)c1 [erlotinib]
Summary of the method: (§1)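 Values are thermal stability changes relative to control samples and are taken from duplicates. They are stated as log2 fold changes. Before quantification by TMTpro 16plex LC-MS/MS with equalised channel sums, K562 cells at 2×10^6 cells/mL were treated with 10 μM compound for 30 min, heated in aliquots for 3 min across 48°C-58°C, pooled, extracted in PBS with 0.5% NP-40 at 4°C, and centrifuged at 21,000xg for 90 min to give the soluble supernatant.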

[2] = compound: C/C(=N\NC(=O)C1=CC(=CC=C1)S(=O)(=O)N2CCOCC2)/C3=C(C=CC(=C3)Cl)O
Summary of the method: as §1

[3] = compound: C1=CC(=C(C=C1Cl)C2=NC3=NC=CN=C3C(=N2)NC4=CC=NC=C4)F
Summary of the method: as §1

[4] = compound: C1=CC(=CC=C1C2=NC3=C(N2)C=C(C=C3)C(=O)N)OC4=CC=C(C=C4)Cl
Summary of the method: as §1

[5] = compound: C1=CC2=C(C=CC(=C2)/C=C\3/C(=O)NC(=NCC4=CC=CS4)S3)N=C1
Summary of the method: as §1

[6] = compound: C1=CC2=NC=CN=C2C=C1/C=C/3\C(=O)NC(=O)S3
Summary of the method: as §1

[7] = compound: C1=CC=C(C=C1)C2=NC(=C(N2)C3=CC=NC=C3)C4=CC(=C(C=C4)Cl)O
Summary of the method: as §1

[8] = compound: C1=CC=C2C(=C1)C3=NNC4=CC=CC(=C43)C2=O
Summary of the method: as §1

[9] = compound: C1CCN(C1)C(=O)NC2=CC=CC(=C2)NC3=NC=C(C(=N3)NCCC4=CN=CN4)Br
Summary of the method: as §1

[10] = compound: C1CN(CCC1(CC2=CC=C(C=C2)Cl)N)C3=NC=NC4=C3C=CN4
Summary of the method: as §1

[11] = compound: C1COCCN1CCN2C3=CC=CC=C3N=C2NC(=O)C4=CC(=CC=C4)[N+](=O)[O-] [IRAK-1-4 Inhibitor I]
Summary of the method: as §1

[12] = compound: C=CC(=O)N1CCC[C@@H](n2nc(-c3ccc(Oc4ccccc4)cc3)c3c(N)ncnc32)C1 [ibrutinib]
Summary of the method: as §1

[13] = compound: CC(=O)c1cnc2ccc(-c3cc(Cl)c(O)c(Cl)c3)nc2c1N[C@H]1CC[C@H](CN(C)C)CC1
Summary of the method: as §1

[14] = compound: CC(C)(C)Cn1c(N)nc2ccc(-c3[nH]c(C(C)(C)C)nc3-c3ccc(F)cc3)nc21 [ralimetinib]
Summary of the method: as §1

[15] = compound: CC(C)(O)CC(=O)NCCn1ccc2ncnc(Nc3ccc(Oc4cccc(C(F)(F)F)c4)c(Cl)c3)c21
Summary of the method: as §1

[16] = compound: CC(C)C1=C2N=C(C=C(N2N=C1)NCC3=CC=CC=C3)NCCCCCCN
Summary of the method: as §1

[17] = compound: CC(C)C[C@@H](C=O)NC(=O)[C@H](CC(C)C)NC(=O)[C@H](CC(C)C)NC(=O)OCc1ccccc1
Summary of the method: as §1

[18] = compound: CC(C)N(C[C@H]1O[C@@H](n2cnc3c(N)ncnc32)[C@H](O)[C@@H]1O)[C@H]1C[C@@H](CCc2nc3cc(C(C)(C)C)ccc3[nH]2)C1 [pinometostat]
Summary of the method: as §1

[19] = compound: CC1=C(C(CC(=O)N1)C2=CC=C(C=C2)C(F)(F)F)C(=O)NC3=C(C=C4C(=C3)C=NN4)F
Summary of the method: as §1

[20] = compound: CC1=C(C2=C(C=C1)C(=O)C3=CC=CC=C3N2CCCN)C
Summary of the method: as §1

Measured: log2 fold change

AIFM2 (UniProt Q9BRQ8)
Chain of UniProt Q9BRQ8 (Q9BRQ8 whole entry, looked up): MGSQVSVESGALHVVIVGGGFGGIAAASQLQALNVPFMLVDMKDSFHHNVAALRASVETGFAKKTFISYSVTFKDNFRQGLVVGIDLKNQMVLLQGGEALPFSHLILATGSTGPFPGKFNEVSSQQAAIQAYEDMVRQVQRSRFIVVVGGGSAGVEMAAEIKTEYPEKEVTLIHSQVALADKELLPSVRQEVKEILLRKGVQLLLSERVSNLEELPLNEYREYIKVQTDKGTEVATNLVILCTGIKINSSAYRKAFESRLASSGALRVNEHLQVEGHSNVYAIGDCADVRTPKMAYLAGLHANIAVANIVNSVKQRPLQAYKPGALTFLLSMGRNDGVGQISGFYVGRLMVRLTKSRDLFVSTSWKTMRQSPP
inactive: [1] -0.038 | [2] 0.045 | [3] -0.001 | [4] 0.064 | [5] -0.025 | [6] -0.032 | [7] 0.041 | [8] 0.172 | [9] -0.045 | [10] 0.064 | [11] 0.011 | [12] -0.008 | [13] 0 | [14] -0.005 | [15] 0.189 | [16] 0.161 | [17] -0.061 | [18] 0.044 | [19] -0.062 | [20] 0.021

AARSD1 isoform 3 (UniProt Q9BTE6)
Chain of UniProt Q9BTE6 (Q9BTE6 whole entry, looked up): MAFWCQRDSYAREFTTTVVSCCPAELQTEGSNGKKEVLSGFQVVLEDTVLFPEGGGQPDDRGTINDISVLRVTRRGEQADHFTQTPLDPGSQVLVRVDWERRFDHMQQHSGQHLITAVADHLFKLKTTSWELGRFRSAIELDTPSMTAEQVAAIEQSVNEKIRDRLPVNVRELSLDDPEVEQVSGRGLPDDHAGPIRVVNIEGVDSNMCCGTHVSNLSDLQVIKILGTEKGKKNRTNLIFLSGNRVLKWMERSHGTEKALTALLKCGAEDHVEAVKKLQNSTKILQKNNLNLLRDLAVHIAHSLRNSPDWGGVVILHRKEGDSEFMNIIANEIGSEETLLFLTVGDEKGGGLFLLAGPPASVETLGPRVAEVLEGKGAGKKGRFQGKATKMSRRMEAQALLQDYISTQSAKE
inactive: [1] 0.05 | [3] 0.113 | [4] -0.014 | [5] -0.027 | [6] 0.008 | [7] -0.015 | [8] 0.053 | [9] -0.006 | [10] -0.086 | [11] 0.002 | [12] -0.074 | [13] 0.029 | [14] -0.038 | [15] -0.017 | [16] -0.177 | [17] 0.069 | [18] -0.01 | [19] -0.027 | [20] -0.126
active: [2] -0.736

BECN1 (UniProt Q14457)
Chain of UniProt Q14457 (Q14457 whole entry, looked up): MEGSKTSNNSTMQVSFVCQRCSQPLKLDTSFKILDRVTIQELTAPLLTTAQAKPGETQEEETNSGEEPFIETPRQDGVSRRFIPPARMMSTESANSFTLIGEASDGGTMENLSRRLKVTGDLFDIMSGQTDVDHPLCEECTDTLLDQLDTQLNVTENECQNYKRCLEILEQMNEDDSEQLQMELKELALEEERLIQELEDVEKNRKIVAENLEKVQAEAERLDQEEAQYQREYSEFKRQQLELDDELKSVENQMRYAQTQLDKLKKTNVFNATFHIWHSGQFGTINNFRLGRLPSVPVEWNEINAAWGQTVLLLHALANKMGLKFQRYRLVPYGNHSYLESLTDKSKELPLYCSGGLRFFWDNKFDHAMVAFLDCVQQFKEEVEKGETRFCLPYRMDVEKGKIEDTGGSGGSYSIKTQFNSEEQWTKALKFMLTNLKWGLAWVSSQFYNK
inactive: [1] -0.007 | [2] -0.035 | [3] 0.043 | [4] -0.042 | [5] -0.001 | [6] 0.085 | [7] -0.043 | [8] 0.008 | [9] 0.002 | [10] -0.042 | [11] -0.003 | [12] -0.018 | [13] 0.003 | [14] -0.004 | [15] -0.011 | [16] -0.031 | [17] -0.015 | [18] -0.032 | [19] -0.058 | [20] 0.084

B4GALT1 (UniProt P15291)
Chain of UniProt P15291 (P15291 whole entry, looked up): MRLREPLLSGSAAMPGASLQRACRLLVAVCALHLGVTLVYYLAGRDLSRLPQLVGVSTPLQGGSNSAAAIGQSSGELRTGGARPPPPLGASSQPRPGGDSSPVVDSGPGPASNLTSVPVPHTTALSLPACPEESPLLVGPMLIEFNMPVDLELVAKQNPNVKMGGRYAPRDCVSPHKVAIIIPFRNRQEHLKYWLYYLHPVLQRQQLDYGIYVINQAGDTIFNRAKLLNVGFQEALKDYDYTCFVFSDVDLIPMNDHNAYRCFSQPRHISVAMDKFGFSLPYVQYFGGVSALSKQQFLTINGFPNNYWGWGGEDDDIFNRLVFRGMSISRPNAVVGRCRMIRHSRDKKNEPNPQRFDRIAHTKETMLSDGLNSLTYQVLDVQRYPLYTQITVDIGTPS
active: [16] -0.294
inactive: [1] -0.095 | [2] 0.07 | [3] -0.018 | [4] 0.047 | [5] -0.033 | [6] 0.07 | [7] -0.035 | [8] 0.024 | [9] -0.078 | [10] 0.017 | [11] 0.034 | [12] -0.057 | [13] -0.019 | [14] 0.094 | [15] 0.094 | [17] 0.017 | [18] -0.051 | [19] 0.006 | [20] -0.03

ATL2 (UniProt Q8NHH9)
Chain of UniProt Q8NHH9 (Q8NHH9 whole entry, looked up): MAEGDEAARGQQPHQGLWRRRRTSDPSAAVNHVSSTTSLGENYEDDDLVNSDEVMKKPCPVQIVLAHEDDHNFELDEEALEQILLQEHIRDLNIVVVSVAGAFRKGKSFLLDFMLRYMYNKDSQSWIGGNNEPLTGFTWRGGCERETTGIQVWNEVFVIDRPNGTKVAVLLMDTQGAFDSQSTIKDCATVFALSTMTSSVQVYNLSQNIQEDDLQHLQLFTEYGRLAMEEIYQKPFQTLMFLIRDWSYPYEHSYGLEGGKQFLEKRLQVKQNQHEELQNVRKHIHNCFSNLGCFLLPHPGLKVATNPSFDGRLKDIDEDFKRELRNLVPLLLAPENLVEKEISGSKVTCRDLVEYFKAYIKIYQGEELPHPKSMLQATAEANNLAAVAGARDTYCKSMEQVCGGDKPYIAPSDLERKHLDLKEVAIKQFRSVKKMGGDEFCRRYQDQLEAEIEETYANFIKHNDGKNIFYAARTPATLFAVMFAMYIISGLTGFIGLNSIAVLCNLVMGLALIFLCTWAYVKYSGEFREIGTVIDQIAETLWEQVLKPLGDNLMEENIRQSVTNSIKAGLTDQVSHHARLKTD
inactive: [1] -0.004 | [2] 0 | [3] 0.081 | [4] 0.004 | [5] 0.049 | [6] 0.012 | [7] 0.049 | [8] 0.014 | [9] 0.077 | [10] 0 | [11] 0.011 | [12] 0.006 | [13] -0.058 | [14] -0.116 | [15] -0.087 | [16] 0.054 | [17] -0.001 | [18] 0.035 | [19] -0.016 | [20] 0.169

ATP13A2 (UniProt Q9NQ11)
Chain of UniProt Q9NQ11 (Q9NQ11 whole entry, looked up): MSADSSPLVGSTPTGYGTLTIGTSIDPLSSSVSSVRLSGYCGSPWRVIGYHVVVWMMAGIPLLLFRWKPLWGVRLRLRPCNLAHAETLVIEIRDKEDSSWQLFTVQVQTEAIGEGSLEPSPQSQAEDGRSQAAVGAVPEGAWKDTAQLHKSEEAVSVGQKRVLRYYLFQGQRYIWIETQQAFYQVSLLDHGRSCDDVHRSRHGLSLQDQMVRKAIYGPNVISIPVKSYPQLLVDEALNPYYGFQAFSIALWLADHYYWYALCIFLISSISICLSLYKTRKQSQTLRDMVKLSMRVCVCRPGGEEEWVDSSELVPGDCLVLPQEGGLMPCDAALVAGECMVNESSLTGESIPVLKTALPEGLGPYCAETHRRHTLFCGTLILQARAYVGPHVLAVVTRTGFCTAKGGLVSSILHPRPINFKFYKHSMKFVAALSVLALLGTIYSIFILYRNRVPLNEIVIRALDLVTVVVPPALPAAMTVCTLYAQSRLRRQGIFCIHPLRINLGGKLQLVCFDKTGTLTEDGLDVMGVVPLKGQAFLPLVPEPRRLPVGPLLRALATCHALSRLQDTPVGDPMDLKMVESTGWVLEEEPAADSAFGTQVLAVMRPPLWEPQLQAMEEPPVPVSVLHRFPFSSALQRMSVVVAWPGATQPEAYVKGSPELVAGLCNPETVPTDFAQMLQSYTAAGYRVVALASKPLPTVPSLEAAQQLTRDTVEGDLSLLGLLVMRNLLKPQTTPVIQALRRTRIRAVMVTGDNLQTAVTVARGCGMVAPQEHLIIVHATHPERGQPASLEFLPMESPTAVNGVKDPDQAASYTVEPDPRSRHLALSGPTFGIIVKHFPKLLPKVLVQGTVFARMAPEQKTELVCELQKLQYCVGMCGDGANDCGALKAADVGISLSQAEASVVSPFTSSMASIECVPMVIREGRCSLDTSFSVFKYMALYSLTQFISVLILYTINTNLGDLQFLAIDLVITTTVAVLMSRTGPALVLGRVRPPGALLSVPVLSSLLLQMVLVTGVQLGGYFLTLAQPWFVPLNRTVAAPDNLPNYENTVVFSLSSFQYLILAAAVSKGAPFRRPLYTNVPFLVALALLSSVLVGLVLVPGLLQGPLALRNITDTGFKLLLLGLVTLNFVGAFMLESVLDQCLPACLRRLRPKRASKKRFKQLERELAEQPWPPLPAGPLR
inactive: [1] 0.047 | [2] 0.012 | [3] 0.011 | [4] 0.096 | [5] 0.024 | [6] 0.099 | [7] 0.01 | [8] -0.042 | [9] 0.035 | [10] 0.082 | [11] 0.04 | [12] 0.074 | [13] 0.007 | [14] -0.033 | [15] -0.03 | [17] 0.011 | [18] 0.063 | [19] 0.044 | [20] 0.181
active: [16] -0.511

AHCYL1 (UniProt O43865)
Chain of UniProt O43865 (O43865 whole entry, looked up): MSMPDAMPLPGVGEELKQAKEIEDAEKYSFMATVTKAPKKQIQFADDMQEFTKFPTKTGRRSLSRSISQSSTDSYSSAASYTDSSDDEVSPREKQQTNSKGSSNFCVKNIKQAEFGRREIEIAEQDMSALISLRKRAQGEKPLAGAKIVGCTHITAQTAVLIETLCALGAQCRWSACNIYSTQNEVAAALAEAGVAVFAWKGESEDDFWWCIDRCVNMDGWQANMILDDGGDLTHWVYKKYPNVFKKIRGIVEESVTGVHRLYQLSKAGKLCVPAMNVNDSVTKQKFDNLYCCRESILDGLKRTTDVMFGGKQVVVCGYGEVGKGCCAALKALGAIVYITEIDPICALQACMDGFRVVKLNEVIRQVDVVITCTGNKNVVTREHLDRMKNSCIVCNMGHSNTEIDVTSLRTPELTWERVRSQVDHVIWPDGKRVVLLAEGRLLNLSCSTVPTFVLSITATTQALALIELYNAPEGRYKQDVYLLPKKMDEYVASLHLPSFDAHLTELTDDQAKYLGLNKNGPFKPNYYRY
active: [13] 0.337
inactive: [1] 0.083 | [2] -0.032 | [3] -0.008 | [4] -0.042 | [5] 0.001 | [6] 0.086 | [7] 0.09 | [8] 0.118 | [9] 0.077 | [10] 0.104 | [11] 0.035 | [12] 0.062 | [14] 0.008 | [15] -0.016 | [16] 0.014 | [17] 0.001 | [18] -0.048 | [19] -0.033 | [20] -0.004

BCCIP (UniProt Q9P287)
Chain of UniProt Q9P287 (Q9P287 whole entry, looked up): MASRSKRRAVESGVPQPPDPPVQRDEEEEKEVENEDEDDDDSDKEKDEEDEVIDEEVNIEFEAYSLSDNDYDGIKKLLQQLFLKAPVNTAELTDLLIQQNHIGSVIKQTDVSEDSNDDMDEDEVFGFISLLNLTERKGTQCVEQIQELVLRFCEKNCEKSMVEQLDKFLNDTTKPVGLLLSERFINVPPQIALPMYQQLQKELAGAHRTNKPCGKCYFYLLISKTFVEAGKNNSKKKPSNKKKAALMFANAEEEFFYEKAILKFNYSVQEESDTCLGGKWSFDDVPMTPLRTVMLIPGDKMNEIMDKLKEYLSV
active: [20] 0.255
inactive: [1] -0.024 | [2] 0.045 | [3] 0.019 | [4] -0.027 | [5] -0.029 | [6] 0.015 | [7] 0.013 | [8] 0.035 | [9] -0.036 | [10] 0.114 | [11] -0.025 | [12] -0.063 | [13] -0.06 | [14] -0.005 | [15] 0.002 | [16] 0.035 | [17] 0.015 | [18] 0.073 | [19] -0.041
